The source made the active and inactive calls. Unless noted, no rule for the calls is given here.
Tests used:
[1] = test system: Wnt5a (protein binding on small-molecule microarray); assay: small molecules binding Wnt5a protein – biophysical, small-molecule microarray, 635/667 nm fluorescence, primary screen (AID 1142); conditions: 635 nm fluorescence, higher = more signal;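 also: fluorescence read at 667 nm with signal to noise per printed feature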
[2] = ATP-based viability of Huh7 replicon cells – cell-based, CellTiter-Glo luminescence, basal, 48 h, cytotoxicity control for HCV replication inhibitor project, primary screen (AID 1143); conditions: higher = more signal, called active from +8 up or from −8 down;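 also: Huh7 hepatoma cells carrying a hepatitis C replication reporter with no stimulus; test concentration not given here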
[3] = Pseudomonas biofilm growth suppression – PAO1 strain, BacTiter-Glo luminescence, LB-PBS, primary screen (AID 1144); conditions: P. aeruginosa PAO1 biofilm, 12 h, higher = more signal
[4] = basal CRE-LacZ reporter activity in PC12 – cell-based, unstimulated, primary screen (AID 1145); conditions: no forskolin, luminescence, 4.5 h, higher = more signal, called active from +8 up or from −8 down
[5] = forskolin-driven CRE-LacZ activity in PC12 – cell-based, CRE-LacZ reporter, forskolin-stimulated, primary screen (AID 1146); conditions: luminescence, 4.5 h, higher = more signal, called active from +8 up or from −8 down;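 also: PC12 cells with 6xCRE LacZ reporter stimulated by forskolin 10 µM; beta-galactosidase reporter signal reflecting CREB driven transcription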
[6] = target: Streptavidin (Streptomyces avidinii) (UniProt P22629); assay: compounds binding control protein streptavidin – biophysical, small-molecule microarray, 635/667 nm fluorescence, artefact control for SMM compound annotation, primary screen (AID 1147); conditions: higher = more signal;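 also: signal reflects streptavidin binding to arrayed compounds as a control protein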
[7] = probe aInhba binding on compound microarray – biochemical, small-molecule microarray, 635/667 nm fluorescence, primary screen (AID 1148); conditions: higher = more signal;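 also: score merges 667nm spot fluorescence with signal-to-noise for antibody binding to printed compounds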
[8] = target: Torsin-1A (Homo sapiens) (UniProt O14656); assay: TOR1A wild-type binding on microarray – cell lysate, small-molecule microarray, lysate, 635/667 nm, primary screen (AID 1149); conditions: COS7 hTOR1A-WT lysate, 635 nm fluorescence, higher = more signal
[9] = target: Torsin-1A (Homo sapiens) (UniProt O14656); assay: torsin A mutant lysate binding on microarrays – cell lysate, small-molecule microarray, COS7 lysate, 635/667 nm fluorescence, primary screen (AID 1150); conditions: COS7 hTOR1A mutant lysate, 635 nm fluorescence, higher = more signal;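 also: score pools 667 nm emission and signal to noise measuring lysate protein binding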
[10] = test system: Sonic hedgehog protein (Shh); assay: Sonic hedgehog microarray binding compounds – biochemical, small-molecule microarray, 635/667 nm fluorescence, primary screen (AID 1151); conditions: 635 nm fluorescence, higher = more signal;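 also: Shh protein binding to compounds spotted on small-molecule microarray slides; score combines spot fluorescence intensity with signal-to-noise across triplicate slides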

Chain of Streptavidin (Streptomyces avidinii) (P22629 whole entry, looked up): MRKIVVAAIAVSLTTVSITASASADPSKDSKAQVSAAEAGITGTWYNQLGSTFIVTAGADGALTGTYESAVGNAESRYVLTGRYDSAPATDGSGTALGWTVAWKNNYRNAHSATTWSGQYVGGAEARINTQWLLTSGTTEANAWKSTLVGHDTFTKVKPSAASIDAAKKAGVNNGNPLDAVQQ
Chain of Torsin-1A (Homo sapiens) (O14656 whole entry, looked up): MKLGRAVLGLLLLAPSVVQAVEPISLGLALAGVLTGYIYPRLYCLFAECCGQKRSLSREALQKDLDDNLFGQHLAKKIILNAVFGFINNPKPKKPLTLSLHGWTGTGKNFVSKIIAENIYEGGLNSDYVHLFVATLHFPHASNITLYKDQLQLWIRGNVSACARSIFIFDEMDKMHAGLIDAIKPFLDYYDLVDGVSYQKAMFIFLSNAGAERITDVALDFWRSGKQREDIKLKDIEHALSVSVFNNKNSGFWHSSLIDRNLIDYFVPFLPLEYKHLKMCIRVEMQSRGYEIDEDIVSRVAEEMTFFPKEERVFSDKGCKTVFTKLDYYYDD

Compound | composite z-score [1] | z-score [2] | z-score [3] | z-score [4] | z-score [5] | composite z-score [6] | composite z-score [7] | composite z-score [8] | composite z-score [9] | composite z-score [10]
COc1cc(CO)cc(I)c1O[C@H]1C=C(C(=O)NCCO)C[C@@H](NC[C@@H]2CCCO2)[C@@H]1O | -0.11 | 0.102 (inactive) | -0.69 (inactive) | 1.77 (inactive) | -0.809 (inactive) | -0.442 | -0.135 | 0.761 | 0.127 | 1.07
C#CCN1[C@H](/C=C/C2CC2)[C@H](Cc2ccccc2)OC(=O)[C@@H]1Cc1ccccc1 | -0.18 | -3.28 (inactive) | 0.854 (inactive) | 1.04 (inactive) | 1.29 (inactive) | -0.929 | -0.0675 | 0.349 | 0.429 | 1.12
C=C[C@H](C)[C@@H](OC(=O)Nc1ccc(SC)cc1)c1ccc(O)c2ccccc12 | 0.64 | -1.08 (inactive) | -0.492 (inactive) | -0.505 (inactive) | 1.69 (inactive) | 1.26 | -0.0375 | 0.163 | 0.165 | 1.76
CCOC(=O)C[C@H]1[C@H](OC(=O)c2ccc(-c3ccccc3)cc2)[C@@H](NC(=O)c2ccccc2)c2cc(OCCCO)ccc2N1C(=O)c1ccc2ccccc2n1 | 0.278 | 0.775 (inactive) | 0.577 (inactive) | -0.882 (inactive) | -0.127 (inactive) | 0.255 | 0.368 | 0.181 | 0.757 | -0.0315
O[C@@H](Cc1ccccc1)[C@@H](/C=C/C1CC1)NCc1cccc(Cl)c1 | -1.11 | -3.2 (inactive) | -0.852 (inactive) | 4.76 (inactive) | -0.426 (inactive) | -1 | -0.21 | -1.12 | -0.447 | -1
C#CCNCc1ccccc1 | -0.0766 | -0.0359 (inactive) | 1.16 (inactive) | -0.882 (inactive) | 0.531 (inactive) | 0.202 | -0.134 | 0.335 | 0.442 | 0.442
COC(=O)[C@@]1(Cc2ccc(OC)cc2)[C@H]2c3cc(C(=O)N(C)C)n(Cc4ccc(C(F)(F)F)nc4)c3C[C@H]2CN1C(=O)c1ccccc1 | 0.24 | 0.398 (inactive) | -0.123 (inactive) | 0.59 (inactive) | 1.54 (inactive) | 0.365 | 0.397 | -0.0912 | 0.0628 | -0.709
CCOc1ccc(N2C(=O)CSC2c2cccc([N+](=O)[O-])c2)cc1 (stereo not given) | 0.124 | -0.689 (inactive) | -0.245 (inactive) | -0.0243 (inactive) | -1.34 (inactive) | 0.804 | -0.0448 | 0.331 | 0.731 | 0.0304
COCCOC(=O)N1C(=O)[C@@]2(c3ccccc31)[C@H](c1ccc(OCCO)cc1)N1[C@H](c3ccccc3)[C@H](c3ccccc3)OC(=O)[C@H]1[C@@H]2C(=O)N1CCc2cc(OC)c(OC)cc2C1 | 0.349 | -2.12 (inactive) | -1.28 (inactive) | 0.623 (inactive) | 2.12 (inactive) | 0.743 | 0.505 | 0.518 | 0.153 | 1.84
CN1C(=O)C2C=CC(C(O)C=Cc3ccc([N+](=O)[O-])cc3)N(Nc3ccccc3)C2C1=O (stereo not given) | 0.286 | -0.143 (inactive) | -0.585 (inactive) | 0.426 (inactive) | 0.528 (inactive) | 1.16 | 0.0497 | 0.0394 | -0.0071 | 0.428
[N-]=[N+]=NCc1ccccc1[C@@H]1OC(c2ccc(OCCCO)cc2)=N[C@]1(CCS(=O)(=O)c1ccccc1)C(N)=O | 1.2 | -0.369 (inactive) | 1.47 (inactive) | -0.128 (inactive) | -0.785 (inactive) | 0.982 | 0.393 | 1.41 | 1.26 | 0.99
O=C1OCCC=C[C@H]2OC34C=CCN(Cn5nnc6ccccc65)C(=O)[C@H]3N(CCO)C(=O)[C@@H]4C12 (stereo not given in full) | -0.83 | -0.208 (inactive) | -1.39 (inactive) | -1.3 (inactive) | -0.688 (inactive) | -1.48 | -0.251 | -1.01 | -1.32 | -0.61
COCCCNC(=O)[C@@H]1c2ccccc2C(=O)N(Cc2ccccc2)[C@H]1c1ccc(CO)cc1 | 0.23 | 0.285 (inactive) | 0.397 (inactive) | 0.648 (inactive) | -1.01 (inactive) | 0.158 | 0.343 | 0.662 | 1.29 | 0.857
Cc1c(NC(=O)/C(C#N)=C/c2cccc([N+](=O)[O-])c2)c(=O)n(-c2ccccc2)n1C | 0.233 | -3.67 (inactive) | -1.97 (inactive) | -0.554 (inactive) | -1.47 (inactive) | 0.891 | -0.0774 | 0.659 | 1.12 | 0.478
CC(C)OC(=O)C=C1C[C@@H](c2cccc(Cl)c2)O[C@@H](c2cccc(Cl)c2)O1 | -0.0889 | -0.0636 (inactive) | -0.179 (inactive) | 0.192 (inactive) | 1.03 (inactive) | 0.776 | 0.0956 | 0.686 | -0.365 | -1.16
COc1ccc([Si](C)(C)[C@@H]2[C@@H](CC(=O)N3CCC[C@H]3CO)O[C@]3(C(=O)N(Cc4cccc(I)c4)c4ccccc43)[C@H]2C)cc1 | 0.557 | -4.27 (inactive) | 0.452 (inactive) | 0.12 (inactive) | -0.845 (inactive) | 0.168 | -0.0582 | 1.36 | 0.789 | 2.14
CCCCCCc1nc(-c2ccc(-c3ccc(Cl)c(Cl)c3)o2)c(C)c2c1[Si](C(C)C)(C(C)C)OC2 | -0.412 | -5.66 (inactive) | -1.17 (inactive) | 0.236 (inactive) | 0.246 (inactive) | 0.0199 | -0.0933 | -0.782 | 0.0515 | 0.14
C=C(/C(=C/C[C@H](OC(=O)c1ccncc1)c1ccc(OCCO)cc1)c1cc(C(=O)OC)ccc1OC)C(C)C | -0.0134 | -3.91 (inactive) | -0.518 (inactive) | 3.9 (inactive) | -0.359 (inactive) | 1.23 | -0.016 | -0.511 | 0.284 | 0.711
C[N+](C)(C)CCCC[C@@H]1NC(=O)[C@H]2C[C@@H](C(=O)NCCCCCCNC(=O)CS)[C@@H](c3ccc(O)cc3)N2C1=O | -0.195 | -0.798 (inactive) | -0.15 (inactive) | -0.947 (inactive) | -0.549 (inactive) | -1.48 | -0.024 | 2.12 | 1.3 | 0.801
Cc1ccc(C2C3C(=O)CC4C(=O)N(c5ccccc5)C(=O)C4C3CN2S(=O)(=O)c2ccc(C)cc2)cc1 (stereo not given) | 0.731 | -0.966 (inactive) | 0.538 (inactive) | -0.826 (inactive) | -0.743 (inactive) | 0.525 | 0.255 | 0.0484 | 0.392 | 0.205
COC(=O)c1c(CC[C@@H](CO)NC(=O)N[C@H](Cc2ccccc2)Cn2cc(-c3ccccn3)nn2)oc(C(C)=O)c1C(=O)OC | -0.293 | -0.105 (inactive) | 0.542 (inactive) | 0.367 (inactive) | 0.453 (inactive) | 0.946 | -0.105 | 0.813 | 0.0502 | 0.248
COc1ccc(C(=O)Nc2cccc(CN3C(=O)[C@]4(O[C@H](CCn5cc(CCO)nn5)[C@@H]([Si](C)(C)c5ccc(OC)cc5)[C@@H]4C)c4ccccc43)c2)cc1 | 0.224 | -7.97 (inactive) | -0.0511 (inactive) | 0.963 (inactive) | -1.52 (inactive) | 0.38 | -0.0963 | 0.188 | 0.359 | 1.21
CCOC(=O)C[C@H]1[C@H](OC(=O)c2ccc(C(=O)c3ccccc3)cc2)[C@@H](NC(=O)c2ccccc2)c2cc(OCCCO)ccc2N1C(=O)c1ccccc1 | 0.261 | -0.622 (inactive) | -0.948 (inactive) | -0.346 (inactive) | 1.13 (inactive) | 0.512 | 0.0541 | 0.138 | 0.628 | 0.907
NC(=O)[C@@H]1[C@H]2C(=O)O[C@H](c3ccccc3)[C@H](c3ccccc3)N2[C@H](c2ccc(OCCO)cc2)[C@@]12C(=O)Nc1ccc(C#CC3=CCCCC3)cc12 | 0.0384 | -6.11 (inactive) | -1.74 (inactive) | -1.28 (inactive) | -0.546 (inactive) | 0.778 | 0.0047 | 0.618 | 0.817 | 1.24
CCOc1cc(C(O)C2C=CC3C(=O)N(c4ccccc4)C(=O)C3N2Nc2ccc(C(C)C)cc2)ccc1O (stereo not given) | 0.12 | -1.15 (inactive) | -0.941 (inactive) | 1.96 (inactive) | 0.193 (inactive) | 0.809 | -0.0375 | 0.159 | 0.57 | 0.323
CCCNC(=O)[C@@]1(Sc2ccc(C)cc2)CC(=O)N(Cc2ccccc2C(F)(F)F)[C@@H]1c1ccc(CO)cc1I | 0.168 | -4.54 (inactive) | -0.376 (inactive) | -0.231 (inactive) | -0.0562 (inactive) | 1.17 | -0.0405 | 1.26 | 1.47 | 1.88
CC(C)N1CC=CC23O[C@@H]4C=CCOC(=O)[C@@H]4[C@H]2C(=O)N(CCCCCO)[C@@H]3C1=O (stereo not given in full) | -0.094 | -1.27 (inactive) | -1.56 (inactive) | -1.72 (inactive) | -0.679 (inactive) | -0.48 | -0.152 | -0.167 | 1.09 | 0.0095
COc1ccc([C@H]2OC[C@@H]3CCC(=O)N32)cc1 | 0.279 | 0.638 (inactive) | 0.495 (inactive) | 1.2 (inactive) | 0.426 (inactive) | 0.711 | 0.114 | 1.08 | 0.214 | 0.79
COC(=O)[C@@]1(Cc2ccc(F)cc2)[C@H]2c3cc(C(=O)N(C)C)n(Cc4ccc(C)o4)c3C[C@H]2CN1C(=O)c1ccccc1 | 0.798 | -2.07 (inactive) | -0.927 (inactive) | 0.387 (inactive) | -0.554 (inactive) | -0.649 | 1.7 | 4.51 | 4.51 | -0.81
